Experimental data published in PubChem BioAssay (NCATS).
“And” between values parts separate entries of the source, which are not always exact repeats. Equal entries are not always repeated. Results filed as inconclusive are left out. The source made the active and inactive calls. Calls come from the whole dose curve; as a rule, active = well fitted curve in the direction sought with a large enough effect; inconclusive = small, poorly fitted or top-dose-only effect, or another doubt; inactive = no such curve, though single readings can be large; an effect the other way counts as inactive or inconclusive.

How the values were obtained:
HEK293 = assay: Cytotoxic Profiling of Annotated Libraries Using Quantitative High-Throughput Screening (AID 1296008); settings: Five cell lines viability, CellTiter-Glo ATP luminescence, 48-72 h; max response: active compounds read low; note: nearly all actives have a fitted effect of over 60% in size; note: potency is the fitted concentration of half-maximal effect; for max response: % is set by controls: 0 for no effect and ±100 for the full control effect
Method in brief: (§1)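 Compounds were pin-transferred onto cells and incubated 48 or 72 hr at 37 degree Celsius, 95% humidity. CellTiter-Glo was added, plates sat 10 min at room temperature, then ATP-coupled luminescence was imaged as the viability read-out.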

KB-3-1 = assay: as above; settings: Five cell lines viability, CellTiter-Glo ATP luminescence, 48-72 h; max response: active compounds read low
Method in brief: as §1

NIH3T3 = assay: as above; settings: Five cell lines viability, CellTiter-Glo ATP luminescence, 48-72 h; max response: active compounds read low
Method in brief: as §1

MCC-13 = assay: qHTS assay to identify novel small-molecules to repurpose for Merkel cell carcinoma treatment (AID 1296009); settings: MCC and control cell lines, CellTiter-Glo viability, 72 h; series mostly up to 46 µM; note: nearly all actives have a fitted effect of over 60% in size; note: potency is the fitted concentration of half-maximal effect
Method in brief: (§2)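 qHTS format: cells treated with library compounds in DMSO across 8 (NPC) or 11 (MIPE) concentrations. Readout after 72 hr at 37 degree celsius was CellTiter-Glo luminescence.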

MCC-26 = assay: as above; settings: MCC and control cell lines, CellTiter-Glo viability, 72 h; series mostly up to 46 µM
Method in brief: as §2

MKL-1 = assay: as above; settings: MCC and control cell lines, CellTiter-Glo viability, 72 h; series mostly up to 46 µM
Method in brief: as §2

MKL-2 = assay: as above; settings: MCC and control cell lines, CellTiter-Glo viability, 72 h; series mostly up to 46 µM
Method in brief: as §2

UISO = assay: as above; settings: MCC and control cell lines, CellTiter-Glo viability, 72 h; series mostly up to 46 µM
Method in brief: as §2

WaGa = assay: as above; settings: MCC and control cell lines, CellTiter-Glo viability, 72 h; series mostly up to 46 µM
Method in brief: as §2

C33A = assay: Primary qHTS to identify gynecologic anti-cancer compounds using libraries of approved drugs and bioactive compounds (AID 1345084); settings: Gynecologic cancer cell panel viability, ATPlite luminescence, 48 h; series mostly up to 57.5 µM; note: nearly all actives have a fitted effect of over 55% in size; note: potency is the fitted concentration of half-maximal effect
Method in brief: (§3)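 Cells, 1,000 per well, were allowed to settle for 16 h at 37 C before compound addition. Five concentrations were tested for 48 h, and viability was read by ATPlite luminescence after 15 min at room temperature.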

CAOV3 = assay: as above; settings: Gynecologic cancer cell panel viability, ATPlite luminescence, 48 h; series mostly up to 57.5 µM
Method in brief: as §3

CASKI = assay: as above; settings: Gynecologic cancer cell panel viability, ATPlite luminescence, 48 h; series mostly up to 57.5 µM
Method in brief: as §3

Es-2 = assay: as above; settings: Gynecologic cancer cell panel viability, ATPlite luminescence, 48 h; series mostly up to 57.5 µM
Method in brief: as §3

HeLa = assay: as above; settings: Gynecologic cancer cell panel viability, ATPlite luminescence, 48 h; series mostly up to 57.5 µM
Method in brief: as §3

HaCat [1] = assay: Cytotoxic Profiling of Annotated Libraries Using Quantitative High-Throughput Screening (AID 1296008); settings: Five cell lines viability, CellTiter-Glo ATP luminescence, 48-72 h; max response: active compounds read low; note: nearly all actives have a fitted effect of over 60% in size; note: potency is the fitted concentration of half-maximal effect; for max response: % is set by controls: 0 for no effect and ±100 for the full control effect
Method in brief: as §1

W2 = assay: qHTS profiling for inhibitors of Plasmodium falciparum proliferation (AID 504749); settings: P. falciparum in erythrocytes, SYBR Green DNA, 72 h; series mostly up to 28.7 µM
Method in brief: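 Parasite proliferation within erythrocytes, 72 h exposure. Endpoint: SYBR Green I fluorescence after overnight lysis at room temperature. Controls: 0.29 uM artemisinin, DMSO.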

HACAT [2] = assay: qHTS assay to identify novel small-molecules to repurpose for Merkel cell carcinoma treatment (AID 1296009); settings: MCC and control cell lines, CellTiter-Glo viability, 72 h; at 44.8 µM (top of the series) unless noted; note: nearly all actives have a fitted effect of over 60% in size; note: potency is the fitted concentration of half-maximal effect
Method in brief: as §2

CCN(CC)CCNC(=O)COc1ccc(OC)cc1
inactive: max response (HEK293) 4.77% | max response (KB-3-1) 7.84% | max response (NIH3T3) -6.7% | Potency (MCC-13) | Potency (MCC-26) | Potency (MKL-1) | Potency (MKL-2) | Potency (UISO) | Potency (WaGa) | Potency (C33A) | Potency (CAOV3) | Potency (CASKI) | Potency (Es-2) | Potency (HeLa)

O[C@@H](c1cc(C(F)(F)F)nc2c(C(F)(F)F)cccc12)[C@H]1CCCCN1
active: Potency (HEK293) 9.44 µM | Potency (KB-3-1) 25.9 µM | Potency (MKL-1) 21.1 µM | Potency (MKL-2) 2.99 µM | Potency (UISO) 23.7 µM | Potency (C33A) 28.2 µM | Potency (CAOV3) 20 µM

Oc1ccc(Cl)cc1Cc1cc(Cl)ccc1O
active: Potency (HEK293) 21.1 µM | Potency (MKL-1) 23.7 µM | Potency (MKL-2) 11.9 µM
inactive: Potency (MCC-26) | Potency (CASKI) | Potency (Es-2) | Potency (HeLa)

C=C[C@H]1CN2CC[C@H]1C[C@H]2[C@H](O)c1ccnc2ccc(OC)cc12
inactive: max response (HaCat [1]) -3.94% | max response (KB-3-1) 4.92% and -14.4% and -25.6% | max response (NIH3T3) -2.33% | Potency (MCC-13) | Potency (MCC-26) | Potency (MKL-1) | Potency (MKL-2) | Potency (UISO) | Potency (C33A) | Potency (CAOV3) | Potency (CASKI) | Potency (Es-2) | Potency (HeLa)

COc1ccc(/C=N/NC(=O)c2ccncc2)cc1OC
inactive: Potency (W2) | max response (HEK293) -3.6% | outcome (HaCat [1]) | max response (NIH3T3) -0.709% | outcome (HACAT [2]) | Potency (MCC-13) | Potency (MCC-26) | Potency (MKL-1) | Potency (MKL-2) | Potency (UISO) | Potency (WaGa) | Potency (C33A) | Potency (CAOV3) | Potency (CASKI) | Potency (Es-2) | Potency (HeLa)
